Source: PubChem
RXFP1 antagonist – qHTS Assay for Antagonists of the Relaxin Receptor RXFP1 | Relaxin receptor 1 (Homo sapiens), Q9HBX9 | HEK293-RXFP1, relaxin-stimulated cAMP HTRF, 30 min; hits give low values | activity change, negative = inhibition, % at 57.5 µM | 350,000 tested, 0.59% active;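 active = activity change of -60% or lower, but not beyond a set lower limit; inconclusive = change between -60% and -40%, or beyond the set limit; inactive = change above -40%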; also: % is scaled to controls: 0 for no effect and ±100 for the full control effect
PTHR1 agonist – qHTS for PTHR1 Agonists: Primary Screen; Potency, µM (highest dose often 115 µM), inactives show top-dose activation, hits mostly activators; 410,000 tested, 0.075% active; AID 743266, 2014; HEK293 GP2 PTHR1 cells, GloSensor cAMP luminescence, 1 h; also: potency is read from the fitted curve at half-maximal effect; nearly all actives have a fitted effect of over 55% in size
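HEK-293-derived GP2 cells expressing PTHR1 and a GloSensor cAMP reporter, 3,000/well, plated overnight, given luciferin plus IBMX (each 0.5 mM as added) for 1 h at 37 °C, then compound for 1 h at 37 °C. Luminescence was read after 15 min at room temperature.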
TCR act – Activators of T cell receptors: qHTS campaign. primary human leukocytes, anti-CD3, IL-2 HTRF, 48 h. Potency, µM (titrated, usually from 9.22 µM), for the others: at the top dose activation of IL-2 secretion, actives largely listed as activators. 330,000 tested, under 10 active. AID 504894, 2011; also: % of control where 0% means no effect
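Human primary leukocytes + a-CD3 beads + cpd, 48 hr; IL-2 in supernatant by HTRF (ex 320nm / em 665nm). No co-stimulatory signal supplied.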
RXFP1 agonist – qHTS Assay for Agonists of the Relaxin Receptor RXFP1. Relaxin receptor 1 (Homo sapiens), Q9HBX9. HEK293T-RXFP1 cAMP TR-FRET, 30 min; response scale: percent of porcine relaxin response, buffer zero. Potency, µM (series often up to 57.5 µM), inactives show at the top dose activation, hits mostly activators. 370,000 tested, 0.3% active; also: potency is read from the fitted curve at half-maximal effect; % is scaled to controls: 0 for no effect and ±100 for the full control effect; nearly all actives have a fitted effect of over 60% in size
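cAMP rise read by TR-FRET after 30 min, 37C compound exposure (up to 58 uM) in RXFP1-transfected HEK293 cells with Ro 20174 present. EC50 from Hill-equation fits, with 29 nM porcine relaxin as 100% and buffer as basal.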
NPSR antagonist – qHTS Assay for Antagonists of the Neuropeptide S Receptor: cAMP Signal Transduction; AID 1461, 2008; Potency, µM (series often up to 38.3 µM), for inactives: top-dose activity change, negative = inhibition, most hits filed as inhibitors; CHO-NPSR cells, cAMP TR-FRET, antagonist mode; Q6W5P4; 220,000 tested, 1% active; also: potency is read from the fitted curve at half-maximal effect; % is scaled to controls: 0 for no effect and ±100 for the full control effect; nearly all actives have a fitted effect of over 50% in size
TSHR antagonist – Antagonists of the Thyroid Stimulating Hormone Receptor: HTS campaign; Thyrotropin receptor (Homo sapiens), P16473; TSHR-expressing cells, TSH-stimulated cAMP HTRF, 2 h; hits give low values; activity change, negative = inhibition, % at 11.5 µM; 330,000 tested, 0.2% active;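 active = activity change below a set negative limit, meaning inhibition stronger than a set level, cut at about -70% in these data; inconclusive = activity change between two set negative limits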; also: % is scaled to controls: 0 for no effect and ±100 for the full control effect
Target sequence (P16473 whole entry, looked up): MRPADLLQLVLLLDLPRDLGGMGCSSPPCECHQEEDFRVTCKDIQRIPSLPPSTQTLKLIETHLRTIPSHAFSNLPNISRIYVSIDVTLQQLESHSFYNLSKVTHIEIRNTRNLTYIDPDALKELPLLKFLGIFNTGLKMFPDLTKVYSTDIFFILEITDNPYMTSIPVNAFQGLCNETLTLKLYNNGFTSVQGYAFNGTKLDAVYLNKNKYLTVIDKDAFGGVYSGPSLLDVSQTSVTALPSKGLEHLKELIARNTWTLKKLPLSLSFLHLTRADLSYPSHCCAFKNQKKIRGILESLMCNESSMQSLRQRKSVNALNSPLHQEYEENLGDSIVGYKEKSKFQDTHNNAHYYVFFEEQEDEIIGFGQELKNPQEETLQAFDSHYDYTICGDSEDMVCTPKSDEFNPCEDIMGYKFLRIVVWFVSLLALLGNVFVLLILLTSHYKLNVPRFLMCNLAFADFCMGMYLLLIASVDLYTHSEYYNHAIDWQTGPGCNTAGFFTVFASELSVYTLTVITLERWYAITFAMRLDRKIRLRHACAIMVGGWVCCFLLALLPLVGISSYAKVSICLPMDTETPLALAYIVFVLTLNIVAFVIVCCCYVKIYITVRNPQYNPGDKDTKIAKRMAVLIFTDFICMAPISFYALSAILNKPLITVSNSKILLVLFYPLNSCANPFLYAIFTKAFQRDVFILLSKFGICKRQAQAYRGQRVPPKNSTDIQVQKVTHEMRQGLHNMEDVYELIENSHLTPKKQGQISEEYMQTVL
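Antagonism was scored as loss of TSH-driven cAMP in TSHR cells, stimulated with 4nM TSH (EC80) for 2 hours at 37 deg C and detected by homogeneous HTRF competition immunoassay.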
An asterisk follows results filed as active; i = inactive; ? = inconclusive; nt = no result given; ! = not active in a repeat; [ ] = another dose, or the depositor's remark. This excerpt belongs to a sample that is enriched for hits. Unless noted, calls follow the shape of the dose curve; as a rule, active = well fitted curve in the direction sought with a large enough effect; inconclusive = small, poorly fitted or top-dose-only effect, or another doubt; inactive = no such curve, though single readings can be large; an effect the other way counts as inactive or inconclusive.

SMILES	RXFP1 antagonist	PTHR1 agonist	TCR act	RXFP1 agonist	NPSR antagonist	TSHR antagonist
COC(=O)c1c(NC(=S)Nc2ccccc2Cl)sc(C)c1C	-107*	i	nt	8%	-8%[46.1 µM]	0
CCOC(=O)c1ccc(NC(=O)C2CCCN(c3cnccn3)C2)cc1 (centres undefined)	-61*!	-1%	-2%	-2%	nt	-1
CCOC(=O)c1ccc(CC(=O)c2ccc(O)cc2O)o1	-15	i	-2%	-4%	-14%[46.1 µM]	-19
Cc1cccc(Nc2nc(-c3ccc(F)cc3)cs2)n1	-78*	-34%	nt	0%	nt	-21
O=C(O)/C=C\C(=O)Nc1ccccc1C#Cc1ccccc1	15	-13%[57.5 µM]	2%	1%	-2%[46.1 µM]	-9
COc1ccc2ncc3c(-c4ccc(C)c(C)c4)nn(CC(=O)NC4CCCCC4)c3c2c1	1	-37%	nt	1%	nt	nt
COc1ccc(C(O)(CCC(C)C)C(CN2CCOCC2)c2ccccc2)cc1 (centres undefined)	?	-33%	7%	5%	nt	1
CCCNC(=O)CN1C(=O)NC(CC)(c2ccc(F)cc2)C1=O (centres undefined)	1	-13%	0%	0%	nt	-4
CN1CCN(CCCNC(=O)c2cc3c(-c4ccc(Cl)cc4)nn(C)c3s2)CC1	nt	i	-3%	4%	10µM*	2
COc1c2c(nc3occc13)C(CC=C(C)C)(OC)C(=O)C=C2 (centres undefined)	-62*	-36%	6%	0%	-12%	24
CC(C)(C)C(=O)NC(=S)NNC(=O)c1sc2ccccc2c1Cl	?	-4%	-5%[46.1 µM]	-2%	-52%	-94*
CC(=O)N1CCN(c2ccc(O)cc2)CC1	4	nt	nt	nt	nt	nt
Cc1ccc(/C=C2\Oc3c(ccc(O)c3CN3CCN(C)CC3)C2=O)cc1	-9	i	-5%	8%	7.9µM*	-8
CCc1nc(-c2ccc(C)c(S(=O)(=O)N3CCN(c4ccc(C(C)=O)cc4)CC3)c2)no1	-12	i	nt	0%	nt	nt
COc1ccc(S(=O)(=O)n2nc(-c3ccco3)nc2NCc2ccc(N(C)C)cc2)cc1	-11	-48%	nt	1%	nt	nt
CCc1ccc(-n2nc(CO)c(C(=O)NC(C)c3ccc(Cl)cc3)n2)cc1 (centres undefined)	-20	i	nt	5%	nt	nt
Cc1ccc2cc(/C=C(\C#N)C(N)=O)c(N3CCCCC3)nc2c1	-6	-17%	6%[46.1 µM]	7%	-17%	-3
COc1ccc(C(C)C)cc1S(=O)(=O)NCCCn1ccnc1	-63*	-18%	3%	-1%	nt	-4
Cc1ccc(CNC(=O)C2CCCN(c3nnc(-n4c(C)ccc4C)s3)C2)cc1 (centres undefined)	-2	i	nt	21%	nt	nt
O=S(=O)(c1ccc(S(=O)(=O)N2CCCC2)cc1)N1CCCCCC1	4	20%	6%	0%	6%[46.1 µM]	-4
N=C1S/C(=C\c2ccco2)C(=O)N1c1nccs1	-24	-32%	-2%	-1%	6.3µM*	6
O=C(CCCN1CCN(c2ccccc2)CC1)c1ccc(F)cc1	-3	-23%	nt	nt	nt	nt
COc1cc(NC(=O)Cn2c(=O)n(Cc3ccccc3Cl)c(=O)c3cc(OC)c(OC)cc32)cc(OC)c1	nt	-5%	nt	25µM*	nt	nt
COc1ccc(-c2csc(Nc3cccc(C)n3)n2)cc1	-8	-32%	4%	1%	nt	-1
CCOC(=O)c1sc2nc(C)[nH]c(=S)c2c1C	34	-8%	-11%	28µM*	-23%	7
SMILES	RXFP1 antagonist	PTHR1 agonist	TCR act	RXFP1 agonist	NPSR antagonist	TSHR antagonist
CCC(=O)C1=C(N2CCCC2)CC(C)(C)CC1=O	3	-9%	2%	2%	-7%[46.1 µM]	-2
COc1ccccc1C(=O)COC(=O)/C=C/c1ccccc1	-13	i	-5%	4%	nt	-93*
CSc1ccc2c(c1)N(CCC1CCCCN1C)c1ccccc1S2 (centres undefined)	-23	-1%	0%	1%	13µM*	-19
Cc1cccc(-c2noc(CN(C)C(=O)c3ccco3)n2)c1	-12	-22%	3%	2%	nt	-100*
CCCCCCCCCCn1ccc(=N)cc1	-21	-27%	0%	3%	7.9µM*	-14
O=C(NC(=S)NNC(=O)c1cc2ccccc2cc1O)c1ccco1	-70*	-16%	nt	-1%	-37%	-10
COc1cc2c(N3CCN(C(=O)Nc4ccc(OC(C)C)cc4)CC3)ncnc2cc1OCCCN1CCCCC1	14	nt	nt	nt	nt	nt
O=C(CCc1nnc2ccc(N3CCC4(CC3)OCCO4)nn12)NCc1ccc(F)cc1	22	i	-12%	16µM*	nt	17
CCOC(=O)c1c(-c2ccc(C)cc2)csc1NC(=O)c1cc(=O)c2cc(C)ccc2o1	12	4µM*	nt	-1%	nt	nt
CCn1c(/C=C/c2ccccc2)nc2ccccc21	-7	-16%[57.5 µM]	nt	0%	-19%[46.1 µM]	20
Cc1cc(C)c(Cn2c3ccccc3c3cnn(CC(=O)N4CCCCCC4)c(=O)c32)c(C)c1	-9	i	nt	0%	nt	nt
COc1cccc(-c2cc(C(=O)Nc3cc(C)n(Cc4ccc(Cl)cc4)n3)no2)c1	6	-36%	0%	0%	-14%[46.1 µM]	-74*
CC(C)C(=O)NCCc1nc2ccccc2n1CCCOc1ccc(Cl)cc1	-11	-20%[57.5 µM]	2%	-1%	-17%[46.1 µM]	-14
O=[N+]([O-])c1ccc(O)c(C=Nc2cccc3ncccc23)c1	-3	-6%	4%	-2%	9%	-7
COc1cc(C(=O)N/N=C/c2ccc(OC(=O)c3ccccc3Cl)cc2)ccc1O	-91*	-43%	-7%	0%	nt	-7
O=S(=O)(NCCc1csc2nc(-c3ccc(Cl)cc3)nn12)c1ccc(Oc2ccccc2)cc1	6	-35%	nt	3%	nt	nt
O=C(O)C(Cc1ccc(O)cc1)N1C(=O)c2c(Cl)c(Cl)c(Cl)c(Cl)c2C1=O (centres undefined)	-62*	i	1%	nt	nt	nt
CN1C2CCC1CC(NC(=O)n1c(=O)[nH]c3ccccc31)C2 (centres undefined)	12	nt	nt	nt	nt	nt
CC(=O)OCC1=C(C(=O)OC(C)(C)C)N2C(=O)[C@@H](NC(=O)Cc3ccccc3)[C@H]2SC1	nt	i	6%	nt	nt	nt
